Screening data: PubChem, several laboratories
Hits are enriched below; roughly 27% of the tested compounds scored in any of these assays.
CYP2C19 inh: blocks human cytochrome P450 2C19; P33261; CYP2C19 Supersomes, luciferin-H EGE luminescence, 30 min; inhibition, % at 5 µM; 96,000 tested, 21% active; AID 778;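 active = CYP2C19 inhibition above a set limit at 5 µM in the primary screen, cut at about 50% in these data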;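 also: plate controls were negative control wells for no effect and 2.5 mM tranylcypromine positive control for full effect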
Cav3 T inh: inhibitors of human Cav3.2 T-type calcium channel. 100,000 tested, 4% active. Cav3.2-expressing cells, Fluo-4 calcium fluorescence FDSS; active compounds read low. AID 449739. B-score at 10 µM. O95180;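 active = single-dose well whose peak fluorescence ratio is a statistical outlier from its plate by either plate-standardised score or position-corrected B-score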
CYP2C19 activ: activators of human cytochrome P450 2C19. recombinant CYP2C19, luciferin-H EGE luminescence; active compounds read high; 0 = fully inhibited enzyme, 1 = untreated enzyme. AID 1025. activation factor at 5 µM. 96,000 tested, under 10 active. P33261;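 active = activation factor of at least 2 at 5 µM in the primary screen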;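 also: 0 = wells with 2.5 mM tranylcypromine and 1 = vehicle-only wells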
CYP2C9 act: activators of human CYP2C9; P11712; recombinant CYP2C9, luciferin-H conversion, luminescence; active compounds read high; factor 1 = untreated enzyme, 0 = blocked; activation factor at 5 µM; 96,000 tested, 1.4% active; AID 1024;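 active = activation factor of 2 or more for CYP2C9 at a 5 µM dose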;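 also: 0 = sulfaphenazole-blocked wells and 1 = vehicle-only wells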
Target sequence (P11712 whole entry, looked up): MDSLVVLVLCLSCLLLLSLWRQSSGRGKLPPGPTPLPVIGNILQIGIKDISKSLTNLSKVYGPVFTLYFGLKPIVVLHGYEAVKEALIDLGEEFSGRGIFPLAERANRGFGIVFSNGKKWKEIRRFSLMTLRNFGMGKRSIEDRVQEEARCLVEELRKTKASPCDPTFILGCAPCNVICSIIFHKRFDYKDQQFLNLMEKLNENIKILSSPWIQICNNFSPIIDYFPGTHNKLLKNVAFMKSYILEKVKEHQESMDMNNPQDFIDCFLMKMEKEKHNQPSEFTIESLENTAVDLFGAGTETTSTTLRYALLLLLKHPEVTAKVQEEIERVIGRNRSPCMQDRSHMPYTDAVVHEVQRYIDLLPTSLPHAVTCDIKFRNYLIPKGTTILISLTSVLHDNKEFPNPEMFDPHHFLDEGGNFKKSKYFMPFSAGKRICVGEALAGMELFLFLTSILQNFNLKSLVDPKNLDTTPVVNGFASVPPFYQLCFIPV
CYP2C9 inh: blocks human cytochrome P450 2C9. CYP2C9 Supersomes, luciferin-H conversion, luminescence. AID 777. 96,000 tested, 20% active. inhibition, % at 5 µM. P11712;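 active = blocking of liver enzyme CYP2C9 beyond about 50% at 5 µM, limit read from the data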
Active calls of the source: *; . = no result given.

SMILES | CYP2C19 inh | Cav3 T inh | CYP2C19 activ | CYP2C9 act | CYP2C9 inh
Cc1cc(C)n(S(=O)(=O)c2ccc(C)c(C)c2C)n1 | 32 | -0.82 | 0.7 | 3.7* | -275
CNC(=O)CSc1nnnn1-c1ccc2c(c1)OCCO2 | . | 0.16 | . | . | .
COc1ccccc1Nc1nnc(SCC(=O)N2CCCC2=O)s1 | 57* | 0.19 | 0.4 | 2.7* | -167
CC1(C)Cc2c(C#N)c(N3CCOCC3)nc(Cc3ccccc3)c2CO1 | 93* | -2.9 | 0.1 | 0.2 | 77*
Cc1c(C#N)c(N=CN(C)C)c(C(=O)c2ccc(Br)cc2)n1-c1ccccc1 | 20 | -0.59 | 0.8 | 0.8 | 22
N#Cc1cc2c(nc1SCC(=O)Nc1sc3c(c1C#N)CCC3)CCCCC2 | 0 | -0.034 | 1 | 0.8 | 16
CC1CCc2c(sc(NC(=O)c3ccc(-c4ccccc4[N+](=O)[O-])o3)c2C#N)C1 (stereo not given) | 11 | -0.35 | 0.9 | 0.1 | 91*
Cc1c(F)cccc1NC(=O)CSCC(=O)Nc1ccccc1 | 56* | . | 0.4 | 0.4 | 56*
O=C(C1CCN(S(=O)(=O)c2cccc3nsnc23)CC1)N1CCN(c2ccccc2F)CC1 | -6 | -0.71 | 1.1 | 1.4 | -38
CSc1nc(N(C)NC(=O)c2ccc(F)cc2)c2ccccc2n1 | 12 | -1.2 | 0.9 | 0.7 | 27
O=C(CCn1c(=O)oc2ccccc21)N1CCN(c2ccccc2F)CC1 | 73* | -0.54 | 0.3 | 0.7 | 27
Cc1ccc(-c2c(C#N)c(N)nc3c2CCCC3)s1 | 21 | 1.3 | 0.8 | 1.3 | -25
Cc1ccccc1Sc1ncnc2onc(C)c12 | 96* | -0.07 | 0 | 0.5 | 49
Cc1noc(/C=C/N(C)C)c1S(=O)(=O)N1CCCC(C(=O)NC2CCCCC2)C1 (stereo not given) | 10 | 1 | 0.9 | 0.6 | 44
Cn1c(SCC(N)=O)nnc1-c1ccccc1 | -15 | 0.062 | 1.1 | 1.2 | -23
O=C(Nc1ccc(F)cc1)N1CCN(C/C=C/c2ccccc2)CC1 | 42 | -1.8 | 0.6 | 0.5 | 51*
C=CCN1C(=O)CC(C(=O)NC)SC1=Nc1ccc(C(=O)OCC)cc1 (stereo not given) | 11 | -0.56 | 0.9 | 0.7 | 25
c1ccc2cc(CN3CCOCC3)ccc2c1 | 36 | 1.3 | 0.6 | 1.2 | -16
Cc1oc(/N=C/c2ccc3c(c2)OCO3)c(C#N)c1C | 25 | -0.59 | 0.8 | 0.9 | 10
O=C(C1=C[C@H](C2CC2)C[C@H](OCCCCO)O1)N1CCOCC1 | . | 0.47 | . | . | .
O=C(c1cncc(Br)c1)N1CCCc2ccccc21 | 62* | -0.29 | 0.4 | 0.6 | 40
c1ccc(-n2nnnc2NC2CCCCC2)cc1 | 20 | . | 0.8 | 0.9 | 9
Cc1nc2ccc(S(=O)(=O)NC(C(=O)Nc3nc4ccc(Cl)cc4s3)C(C)C)cc2s1 (stereo not given) | 84* | -3 | 0.2 | 0.1 | 92*
Cc1nn(C)cc1CNC(=O)Nc1cccc(Cl)c1 | 28 | 2.8 | 0.7 | 1.3 | -27
O=c1cc(CSc2nnc(COc3ccccc3Cl)o2)nc2sccn12 | 88* | -0.69 | 0.1 | 0.5 | 53*
SMILES | CYP2C19 inh | Cav3 T inh | CYP2C19 activ | CYP2C9 act | CYP2C9 inh
COc1ccc(CCC(=O)Nc2nc3c(s2)CN(C)CC3)cc1OC | 19 | 0.79 | 0.8 | 0.9 | 9
COc1cccc(C2CC(c3ccccc3Cl)n3ncnc3N2)c1 (stereo not given) | 97* | -0.6 | 0 | 0.5 | 52*
Cc1ccccc1-c1nnc(SCC(=O)NC2CCCCC2)o1 | . | -0.66 | . | . | .
O=C(NCc1ccc2c(c1)OCO2)C(c1ccco1)N(C(=O)c1csnn1)c1ccccc1 (stereo not given) | 75* | 0.26 | 0.3 | 0.8 | 16
CCOC(=O)c1ccccc1Oc1c(F)c(F)nc(NCCO)c1F | 62* | -2.2 | 0.4 | 0.5 | 51*
COC(=O)c1sc(NC(=O)COc2ccccc2OC)nc1C | 30 | 0.35 | 0.7 | 0.3 | 67*
Cc1ccc(S(=O)(=O)N2CCCC(C(=O)N(Cc3cccs3)C3CC3)C2)cc1 (stereo not given) | 99* | -2.2 | 0 | 1.5 | -50
COC(=O)CSc1nnc(-c2sc3cc(OC)ccc3c2Cl)n1C | 56* | 0.31 | 0.4 | 1 | -4
c1csc(C2Nc3cccc4cccc(c34)N2)c1 | 43 | -1.3 | 0.6 | 0.9 | 12
O=C(NCCN1C(=O)C2C3C=CC(C3)C2C1=O)NCc1ccccc1 (stereo not given) | 12 | -0.29 | 0.9 | 0.9 | 11
CCC(OC(=O)C(NC(=O)c1ccccc1)c1ccccc1)C(=O)Nc1cc(C)on1 (stereo not given) | 28 | -2 | 0.7 | 0.7 | 32
Cc1c(C)n(C(=O)CSc2nncn2C)c2ccccc12 | 42 | -0.15 | 0.6 | 2.2* | -115
CC(C)Oc1cc(NC(=O)CSCC(=O)Nc2cccc(C(F)(F)F)c2)c(Cl)cc1Cl | 10 | -3.4 | 0.9 | 0.8 | 23
COC(=O)CN1C(=O)C2(C(C#N)=C(N)Oc3cc(C)oc(=O)c32)c2ccccc21 (stereo not given) | 19 | 0.029 | 0.8 | 0.8 | 22
COC(=O)c1c(NC(=O)CC2Nc3ccccc3NC2=O)sc(C)c1C (stereo not given) | 22 | -0.2 | 0.8 | 0.7 | 34
O=S(=O)(c1ccccc1)N(Cc1ccccc1)c1ccccn1 | 67* | -1.2 | 0.3 | 0.4 | 57*
COc1ccc(C(O)CNc2ccc(C)cc2)cc1 (stereo not given) | 92* | -0.34 | 0.1 | 0.8 | 16
CC(C)C(CCN1C(=O)CCC1=O)C1CCOC(C)(C)C1 (stereo not given) | 1 | 1.2 | 1 | 0.9 | 9
CC(CCc1ccccc1)NC(=O)c1cccs1 (stereo not given) | 57* | 0.16 | 0.4 | 0.3 | 72*
Cc1csc(NC(=O)CCC(=O)N(CC(=O)NC2CCCC2)Cc2ccco2)n1 | -4 | 1.5 | 1 | 1 | 0
O=C(c1ccco1)N1CCN(CC(=O)N2c3ccccc3CCc3ccccc32)CC1 | 17 | -0.2 | 0.8 | 0.4 | 61*
COc1cc(C(=O)NCCC(=O)NCCCN2CCCCC2)cc(OC)c1OC | -5 | 0.096 | 1.1 | 1 | -2
COc1ccccc1NC(=O)C1CC(=O)OC1c1ccccc1 (stereo not given) | 78* | 0.54 | 0.2 | 0.9 | 12
CC(=O)c1c(C)[nH]c(C(=O)CSc2nnc(-c3ccccc3)n2Cc2ccc3c(c2)OCO3)c1C | 70* | -0.34 | 0.3 | 0.8 | 18
COc1ccc(OCC(=O)N2CCN(C(=O)c3ccco3)CC2)cc1 | 8 | 0.042 | 0.9 | 0.9 | 8
O=C(C1CN(S(=O)(=O)c2ccccc2)CCN1S(=O)(=O)c1ccccc1)N1CCCCCC1 (stereo not given) | -9 | -0.16 | 1.1 | 1.2 | -19
COC(=O)C1CCN(C(=O)CCCOc2ccccc2)CC1 | 87* | 0.26 | 0.1 | 0.9 | 13
Cc1cc(C)c(-c2cc(NC(=O)CSc3nncn3C)n(-c3ccccc3)n2)cc1C | 5 | -1.4 | 1 | 0.9 | 11
O=C(NCCCN1CCOCC1)C1CC(=O)N(C2CCCCC2)C1 (stereo not given) | 40 | 0.29 | 0.6 | 1 | 1
